An excerpt weighted towards active compounds, which were near 19% of everything screened.
DT40 TDP1 CPT: DT40-hTDP1 cell growth loss with CPT; chicken DT40 Tdp1-/-;hTDP1 cells + 20 nM CPT, ATP luminescence, 48 h; Potency, µM (titrated, usually from 46.2 µM), for the others: top-dose activity change, negative = growth inhibition, actives largely listed as inhibitors; actives 12% (n = 420,000); AID 686979; note: potency is the fitted concentration of half-maximal effect; nearly all actives have a fitted effect of over 55% in size
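Cell growth measured by CellTiter-Glo luminescence after a minimum 48 h, 37 C compound exposure with 20 nM CPT in Tdp1-knockout DT40 cells stably expressing hTDP1, seeded 400/well; qHTS titration format.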
IL1B secr inh: blocks inflammasome-driven IL-1 beta release; THP-1 LPS/ATP IL-1B secretion, AlphaLISA, 16 h; hits give low values; activity change, % at 57.5 µM; actives 4.7% (n = 360,000); in the data active = activity change below about -50%; inconclusive = mostly about -30% to -49%
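THP-1 cells pretreated 1 hr with compounds (up to 57.5 uM final), then stimulated with LPS (250 ng/mL final) plus ATP (1.25 mM final); secreted IL-1B measured by AlphaLISA after 16 hr, decreased signal indicating inhibition.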
DT40 TDP1 no CPT: qHTS for Inhibitors of human tyrosyl-DNA phosphodiesterase 1 (TDP1): qHTS in cells in absence of CPT; DT40 Tdp1-/- hTDP1 cells, no CPT, ATP luminescence, 48 h; Potency, µM (doses to about 46.2 µM), for the others: at the top dose activity change, negative = growth inhibition, hits mostly inhibitors; actives 15% (n = 420,000); note: potency is the fitted concentration of half-maximal effect; nearly all actives have a fitted effect of over 55% in size
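Compound effects on proliferation are scored in DT40 Tdp1-/-;hTDP1 cells in the absence of CPT. ATP levels (CellTiter-Glo luminescence) are recorded after a ≥48 hr, 37 °C incubation.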
HT1080 IDH1KD tx: kills HT-1080 cells with IDH1 knockdown; Potency, µM (highest dose often 46.1 µM), inactives show at the top dose activity, negative = toxicity, most hits filed as cytotoxic; HT-1080 IDH1 knockdown viability, ATP luminescence, 48 h; actives 2% (n = 360,000);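 note: potency is the fitted concentration of half-maximal effect; 0% = DMSO wells and -100% = cell-free medium wells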
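Using the IDH1-knockdown HT-1080 line run in the same batch and compound series as the NT line, viability after 48 h at 37 °C was determined by CellTiter-Glo luminescence and expressed as % activity.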
HT1080NT lethal: kills 2HG-producing HT-1080-NT fibrosarcoma cells; HT-1080-NT fibrosarcoma viability, CellTiter-Glo ATP luminescence, 48 h; Potency, µM (doses to about 46.1 µM), without a hit: top-dose activity, negative = less viability, hits mostly cytotoxic; actives 1.6% (n = 360,000);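 note: NT is the 2HG producing partner of a matched IDH1 knockdown line; potency is the fitted concentration of half-maximal effect; 0% = DMSO-treated cells and -100% = media-only wells without cells; nearly all actives have a fitted effect of over 55% in size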
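750 cells/well, RPMI + 5% FBS; 2 h settle, compound pin-transfer, 48 h at 37 degrees C. CellTiter-Glo 10 min RT, luminescence. Normalized to DMSO and media-only wells.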
Active calls of the source: *; ? = inconclusive; / = no result shown; ! = a repeat was not active; [ ] = dose if it differs, or a comment. Unless noted, calls come from the whole dose curve; as a rule, active = well fitted curve in the direction sought with a large enough effect; inconclusive = small, poorly fitted or top-dose-only effect, or another doubt; inactive = no such curve, though single readings can be large; an effect the other way counts as inactive or inconclusive. Unless noted, % is set by controls: 0 for no effect and ±100 for the full control effect.

SMILES | DT40 TDP1 CPT | IL1B secr inh | DT40 TDP1 no CPT | HT1080 IDH1KD tx | HT1080NT lethal
CCCCn1c(N)c(N(Cc2ccccc2OC)C(=O)COc2ccccc2C#N)c(=O)[nH]c1=O | -14.2% | 5.4 | 5.5% | 2.8% | -1.2%
CC(=O)NC(c1ccccc1)c1nc(-c2csc3ccccc23)cs1 (centres undefined) | ? | 5.4 | ? | -29.8% | -5.8%
c1csc(CNc2ncnc3nc[nH]c23)c1 | ? | -8.5 | ? | 0.4% | -1.9%
O=C(OCc1cccc(Cl)c1)c1cc([N+](=O)[O-])ccc1N1CCOCC1 | ? | ? | ? | ? | -22.6%
Cc1ccc2oc(=O)c3cnn(CC(=O)NCCN(C)C)c3c2c1 | -4.0% | -6.9 | -4.4% | 4.0% | 7.2%
O=C(CCN1C(=O)C2C3C=CC(C4CC34)C2C1=O)Oc1cccc2cccnc12 (centres undefined) | 5.17µM* | 31.4 | 3.26µM* | 1.26µM* | 2µM*
O=C(CNC(=O)c1ccccc1Cl)NCCc1cccs1 | 17.3% | -2.3 | -3.1% | -5.7% | -3.3%
O=C(CSc1ccc([N+](=O)[O-])cc1)NCC1CCCCC1 | ? | -8.1 | -3.8% | 0.8% | 7.6%
Cc1ccc(NC(=O)Cn2c(=O)ccc3cc(S(=O)(=O)N4CCC(C)CC4)ccc32)cc1C | ? | / | -59.7% | / | /
Nc1c(C(=O)N2CCOCC2)sc2nc3c(cc12)CCCC3 | -25.3% | 2.4 | ? | ? | ?
O=C(Nc1ccc(Cl)c(C(F)(F)F)c1)c1ccncc1 | ? | -8.7 | 14.6µM* | -15.5% | -8.5%
COc1ccc(CC(=O)Nc2cccc(-c3nnc(-c4cccc(C)c4)o3)c2)cc1OC | ? | -6.2 | 23.1µM* | -22.0% | -1.1%
CC(=O)N1CCCc2cc(S(=O)(=O)N3CCCCC3)ccc21 | -6.6% | / | -21.0% | / | /
Cc1cc(C)cc(OCCCOc2cccc3cccnc23)c1 | 29.1µM* | 0.0 | 16.4µM* | ? | ?
CSc1ccc2cc(CNCc3ccccc3F)c(N3CCCC(CO)C3)nc2c1 (centres undefined) | -5.5%[9.04 µM] | / | -11.7% | / | /
CCN(CC(=O)NC(C)C)C(=O)c1ccc(Cl)cc1 | -18.9% | 13.8 | -8.7% | 10.3% | 5.5%
CC1CCCN(C(=O)CSc2nnc3n(C4CCCC4)c(=O)c4ccccc4n23)C1 (centres undefined) | 23.1µM* | -2.3 | 16.4µM* | 6.1% | 2.4%
Cc1cc(Cl)cc(Cl)c1OCCOCCN(C)C | ? | 0.0 | 14.6µM* | -22.9% | -11.3%
O=C(C[C@H]1C[C@H](C(=O)N2CCOCC2)[C@@]2(CCC3CCCC3)c3[nH]c4cc(-c5ccco5)ccc4c3CCN2C1=O)NCCC1=CCCCC1 | ? | ? | 20.6µM* | -20.1% | -9.0%
Cc1nc2ccccc2c2oc(C(=O)N3CC(C)CC(C)C3)cc12 (centres undefined) | ? | 9.3 | ? | 3.7% | -4.1%
O=[N+]([O-])c1cccc(/C=N/Nc2cc(Cl)nc(-c3ccccc3)n2)c1 | ? | -77.1* | 20.6µM* | 4.2% | 6.1%
O=C(C1CCCN(S(=O)(=O)c2cccc3cccnc23)C1)N1CCc2ccccc21 (centres undefined) | 23.1µM* | 33.2 | 16.4µM* | 0.0% | -18.2%
COc1ccc(Cn2c(C(=O)O)c(CNCCc3cc(OC)ccc3OC)c3ccc(C)cc32)cc1 | ? | / | 16.4µM* | / | /
COc1cc(C2NC(=O)CCC2[N+](=O)[O-])cc(OC)c1OC (centres undefined) | -13.9% | 5.3 | 3.1% | 5.9% | 9.5%
COc1ccc2c(c1)Cc1sc(NC(C)=O)nc1-2 | -13.3% | -20.8 | 4.2% | 3.3% | -3.6%
O=C(c1ccccc1)c1ccc(C(=O)N2CCN(c3ccc(O)cc3)CC2)cc1 | -27.2% | -5.2 | -29.9% | 3.7% | 3.9%
